Compound activity as filed in PubChem.
HCV inhibitor = blocks hepatitis C virus. Huh7.5.1 HCVcc-Cre infection, luciferase reporter, 44 h. Potency, µM (titrated, usually from 41.8 µM), without a hit: top-dose activity change, negative = inhibition, hits mostly inhibitors. 3.4% of 340,000 active. AID 651820; active means well fitted inhibition curve with a large enough effect; inconclusive means small, poorly fitted or top-dose-only effect, or another doubt; inactive means no such curve, though single readings can be large or run the other way; further: potency means the concentration at half of the fitted maximal effect
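A cell-based infection assay in which seeded cells (1,000 per well) receive test compound after 4 h, are inoculated with HCVcc-Cre at approximately 0.5 moi, and are incubated 44 h before luminescence detection.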
HCMV inh = human cytomegalovirus inhibition; 4.5% of 410,000 active; HFF cells, HCMV-luciferase reporter, 72 h; active compounds read low; activity change, negative = inhibition, % at 57.5 µM; in the data active means activity change below about -60%; inconclusive means no clear call, values can overlap the other calls; inactive means above about -39%
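HFF cells seeded 16 h at 37C, treated with compounds, infected with luciferase-reporter HCMV at MOI 1 PFU/cell; luciferase read at 72 h post infection, normalized to buffer-only and Salinomycin controls.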
FMDV antiviral = antivirals against foot and mouth disease virus. FMDV antiviral cell-based qHTS. Potency, µM (highest dose often 57.9 µM), for inactives: at the highest dose activity change, negative = inhibition, most hits filed as inhibitors. 1.2% of 410,000 active; calls by dose curve; tested in HEK293T cells; further: read-out not given here; potency means the concentration at half of the fitted maximal effect; nearly all actives have a fitted effect of over 45% in size
Lassa entry inh = inhibitors of Lassa virus binding or cell entry. Lassa virus pseudotype entry inhibition, cell reporter. Potency, µM (titrated, usually from 37.9 µM), for the others: at the highest dose activity change, negative = inhibition, hits mostly inhibitors. 1.2% of 300,000 active. AID 540256; calls by dose curve; tested in HEK293 cells; further: potency means the concentration at half of the fitted maximal effect; nearly all actives have a fitted effect of over 50% in size
MARV entry inh = blocks Marburg virus binding to or entry into cells | Marburg virus pseudotyped entry inhibition, cell reporter | Potency, µM (doses to about 37.8 µM), without a hit: at the top dose activity change, negative = inhibition, usual class: inhibitors | 1.8% of 300,000 active | AID 540276; calls by dose curve; tested in HEK293 cells; further: potency means the concentration at half of the fitted maximal effect
Numbers without * were called inactive; [ ] = another dose, or the depositor's remark. An excerpt weighted towards active compounds, which were near 7.9% of everything screened. On the % scale 0 is the no-effect control and ±100 the full control effect.

How did CC(=O)Nc1cccc(-c2ccnc3c2CC(C)(C(=O)Nc2ccc4c(c2)OCO4)O3)c1 (configuration not stated) do in these assays?
HCMV inh: -79*; FMDV antiviral: -16%

How did COc1ccccc1C1CC(c2c(-c3ccccc3)c3cc(Cl)ccc3[nH]c2=O)=NN1S(C)(=O)=O (configuration not stated) do in these assays?
HCV inhibitor: inconclusive; HCMV inh: 9; FMDV antiviral: inconclusive; Lassa entry inh: inconclusive; MARV entry inh: inconclusive

What do the screens show for `CCOC(=O)c1ncc2[nH]c3ccc(OCc4ccccc4)cc3c2c1COC`?
FMDV antiviral: 16µM*

How did CCOc1ccc(-c2nn(-c3ccccc3)cc2C2NC(=O)NC(C)=C2C(=O)OC(C)C)cc1 (configuration not stated) do in these assays?
HCMV inh: -67*; FMDV antiviral: -5%; Lassa entry inh: -23%[46.1 µM]; MARV entry inh: inconclusive

What do the screens show for `O=S(=O)(O)c1cccc2c(N=Nc3ccc(O)c4ncccc34)cccc12`?
HCV inhibitor: inconclusive; FMDV antiviral: inconclusive; MARV entry inh: 2%

Results for O=C(Nc1cccc2ccccc12)c1ccc(OC(=S)N2CCOCC2)cc1 ?
HCV inhibitor: inconclusive; HCMV inh: -36; Lassa entry inh: 1.5µM*; MARV entry inh: 2.6µM*

How did O=C(Nc1ccc(Oc2ccccc2)nc1)C1CCN(Cc2ccco2)CC1 do in these assays?
HCV inhibitor: inconclusive; HCMV inh: -38; FMDV antiviral: 0%; Lassa entry inh: 2%; MARV entry inh: inconclusive

How did COc1nc(N(C)S(=O)(=O)c2ccc(C)cc2)nc(C)c1Cl do in these assays?
HCV inhibitor: inconclusive; HCMV inh: -61*; FMDV antiviral: -8%; Lassa entry inh: -27%; MARV entry inh: -17%

What do the screens show for `CC1CC(C)CN(CCCNC(=O)c2cc3c(s2)-c2ccccc2OC3)C1` (configuration not stated)?
HCV inhibitor: 8.9µM*; HCMV inh: inconclusive; FMDV antiviral: -10%

Results for Cc1ccc(C)c(C(=O)COC(=O)C(C)N2C(=O)C3C4CCC(C4)C3C2=O)c1 (configuration not stated) ?
HCV inhibitor: 3%; HCMV inh: 21; FMDV antiviral: -14%

Results for O=C(N[C@@H](Cc1ccccc1)C(=O)CCl)OCc1ccccc1 ?
HCV inhibitor: inconclusive; HCMV inh: -90*; FMDV antiviral: 32µM*; Lassa entry inh: 3.3µM*; MARV entry inh: 16µM*

What do the screens show for `CC(CC(=O)Nc1ccc(F)cc1)S(=O)(=O)c1cc2c3c(c1)CCN3C(=O)CC2` (configuration not stated)?
HCMV inh: -11; FMDV antiviral: -5%; Lassa entry inh: -5%[46.1 µM]

Results for CC(=O)Nc1ccc(S(=O)(=O)N[C@H]2CC[C@@]34CCCN3C(=O)CCC[C@H]4[C@H]2Cc2ccccc2)cc1 ?
HCMV inh: -8

How did Cn1nnc2cc(NC(=O)Nc3cccc(Cl)c3)ccc21 do in these assays?
HCV inhibitor: 0%; HCMV inh: -102*; FMDV antiviral: 31%

What do the screens show for `O=C1C2C3C=CC(C3)C2C(=O)N1c1cccc(-c2nc3ccccc3o2)c1` (configuration not stated)?
HCV inhibitor: 5%; HCMV inh: 40; FMDV antiviral: -10%; Lassa entry inh: 16%; MARV entry inh: -2%

What do the screens show for `O=C(Nc1ccc(Cl)c(S(=O)(=O)N2CCOCC2)c1)c1ccc2c(c1)OCO2`?
HCV inhibitor: 10µM*; HCMV inh: inconclusive; FMDV antiviral: 32µM*; Lassa entry inh: inconclusive; MARV entry inh: 10µM*

Results for O=C(Nc1cccc(C(F)(F)F)c1)Nc1ccc(N2CCCC2)c(S(=O)(=O)Nc2ccccc2Cl)c1 ?
HCV inhibitor: 2.2µM*; HCMV inh: -100*; FMDV antiviral: 17%; Lassa entry inh: 4µM*; MARV entry inh: 2.5µM*

What do the screens show for `CN(CC(=O)Nc1ccc(Cl)cc1F)C1CCS(=O)(=O)C1` (configuration not stated)?
HCV inhibitor: 8%; HCMV inh: -100*; FMDV antiviral: -22%

Results for O=[N+]([O-])c1c(NCCCO)cc(N2CCCCCC2)c2nonc12 ?
HCV inhibitor: -4%; HCMV inh: -23; FMDV antiviral: -17%; Lassa entry inh: -6%; MARV entry inh: inconclusive

Results for CC1CN(Cc2cccn2-c2cccnc2)Cc2cc(Cl)ccc2O1 (configuration not stated) ?
FMDV antiviral: -13%

Results for O=C(NCC1CCC2(CCN(Cc3cccc4ncccc34)CC2)O1)c1ccccc1 (configuration not stated) ?
FMDV antiviral: 0%

What do the screens show for `CC(C)NC(=O)[C@@H]1C[C@@H](Sc2ccccn2)CN1C1CCN(C)CC1`?
FMDV antiviral: -6%

Results for N=c1c2c(n(Cc3cccc(Cl)c3)c3c1CCC3)CCCC2 ?
HCV inhibitor: 25µM*; HCMV inh: -95*; Lassa entry inh: inconclusive; MARV entry inh: inconclusive

What do the screens show for `NC(=S)n1[nH]c(-c2ccc([N+](=O)[O-])cc2)c(N=Nc2ccc(O)cc2)c1=O`?
HCV inhibitor: -18%; HCMV inh: -36; FMDV antiviral: -27%; Lassa entry inh: 1%; MARV entry inh: 22%

Results for CCc1nnc(NC(=O)CSc2nc(C)c3c(c2C#N)CCCC3)s1 ?
HCV inhibitor: 11µM*; HCMV inh: 56; FMDV antiviral: -22%; Lassa entry inh: inconclusive; MARV entry inh: inconclusive

How did O=C(CSc1nnc(NC2CCCCC2)s1)Nc1ccc2c(c1)C(=O)c1ccccc1C2=O do in these assays?
HCV inhibitor: 10µM*; HCMV inh: 106; FMDV antiviral: 22%

What do the screens show for `COc1ccc(-c2noc(CCC(=O)NCCCN3CCC(Cc4ccccc4)CC3)n2)cc1`?
HCV inhibitor: 2.5µM*; HCMV inh: inconclusive; FMDV antiviral: inconclusive; Lassa entry inh: -28%; MARV entry inh: inconclusive

Results for OCCN1CCOCCN(CCO)CCOCC1 ?
HCV inhibitor: -2%; HCMV inh: -92*; FMDV antiviral: -18%; Lassa entry inh: 21%; MARV entry inh: inconclusive

What do the screens show for `COc1ccccc1C(=O)NCCC(=O)N1CC(=O)Nc2ccccc21`?
HCV inhibitor: 7%; HCMV inh: 54; FMDV antiviral: -17%; Lassa entry inh: -12%; MARV entry inh: inconclusive

Results for O=C(N1CCN(c2ccccn2)CC1)N1c2ccccc2Sc2ccccc21 ?
HCV inhibitor: inconclusive; HCMV inh: -66*; FMDV antiviral: inconclusive; Lassa entry inh: inconclusive; MARV entry inh: inconclusive
